The source of these data is PubChem BioAssay (EPA / NIEHS).

Calls of active or inactive are those of the source. The calls were made as follows: active = hit-call score of the fitted dose curve at least 0.9, where 1 is the maximum; inactive = score below 0.9.

Holding throughout (conditions): mRNA level, 48 h; actives raise or lower the signal
Read-out in experiment [1]: adenosine kinase (ADK) gene, ADK (gene 132)
The experiment is described as follows: LTEA_HepaRG_ADK: Life Technologies and Expression Analysis (LTEA) Assay for adenosine kinase (ADK) gene using HepaRG (AID 2283471). An outline of the steps:
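Read-out is ADK transcript level measured by qRT-PCR and normalised to three housekeeping genes. Cells are human HepaRG, dosed for 48 h at up to 100 uM in 0.5% DMSO. Gain or loss of signal is fitted against DMSO controls.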

Read-out in experiment [2]: Alpha-fetoprotein (AFP) gene, AFP (gene 174)
The experiment can be described thus: LTEA_HepaRG_AFP: Life Technologies and Expression Analysis (LTEA) Assay for Alpha-fetoprotein (AFP) gene using HepaRG (AID 2283472). An outline of the steps:
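AFP transcript measured by TaqMan qRT-PCR with three housekeeping genes for normalization, after 48 h chemical treatment of HepaRG cells (top 100 uM, half-log steps, 0.5% DMSO). Gain or loss fitted against vehicle.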

Read-out in a further experiment: BCL2L11 (gene 10018)
The experiment is described as follows: LTEA_HepaRG_BCL2L11: Life Technologies and Expression Analysis (LTEA) Assay for Bcl-2 (BCL2L11) gene using HepaRG (AID 2283473). The gist of the method: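 Differentiated human HepaRG cells were exposed 48 h in serum-free induction medium to eight half-log concentrations up to 100 uM in 0.5% DMSO, in duplicate. BCL2L11 mRNA was quantified by TaqMan qRT-PCR, normalized to ACTB, GAPDH and POLR2A; induction or repression fitted versus DMSO.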

Read-out in experiment [3]: Apolipoprotein A-V (APOA5) gene, APOA5 (gene 116519)
The experiment can be described thus: LTEA_HepaRG_APOA5: Life Technologies and Expression Analysis (LTEA) Assay for Apolipoprotein A-V (APOA5) gene using HepaRG (AID 2283474). An outline of the steps:
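Differentiated HepaRG cells in serum-free induction medium, exposed 48 h in duplicate to eight half-log concentrations topping at 100 uM (0.5% DMSO). APOA5 mRNA by Fluidigm TaqMan qRT-PCR, normalized to ACTB, GAPDH and POLR2A; bidirectional fit versus DMSO.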

Read-out in experiment [4]: Apoptosis regulator Bcl-2 (Homo sapiens) (UniProt P10415)
The experiment is described as follows: LTEA_HepaRG_BCL2: Life Technologies and Expression Analysis (LTEA) Assay for Bcl-2 gene using HepaRG (AID 2283475). The gist of the method:
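qRT-PCR of BCL2 transcript, normalized to three housekeeping genes (ACTB, GAPDH, POLR2A), after 48 h chemical exposure of HepaRG cells; concentrations top 100 uM with half-log dilutions, 0.5% DMSO vehicle, duplicates; changes up or down fitted relative to vehicle.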

Read-out in experiment [5]: Bcl-2 (BID) gene, BID (gene 637)
The experiment can be described thus: LTEA_HepaRG_BID: Life Technologies and Expression Analysis (LTEA) Assay for Bcl-2 (BID) gene using HepaRG (AID 2283476). The gist of the method: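 Duplicate 48 h treatments of HepaRG cells in serum-free induction medium spanned 100 uM downward in half-log steps, 0.5% DMSO. Transcript change quantified by qRT-PCR against three housekeeping genes, fitted up or down versus DMSO.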

Read-out in the next experiment: Caspase-3 (Homo sapiens) (UniProt P42574)
The experiment is described as follows: LTEA_HepaRG_CASP3: Life Technologies and Expression Analysis (LTEA) Assay for cysteine-aspartic acid protease (CASP3) using HepaRG (AID 2283477). The gist of the method: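 Differentiated HepaRG cells, plated 48 h, were treated in duplicate in serum-free induction medium for 48 h with eight half-log concentrations up to 100 uM in 0.5% DMSO. CASP3 mRNA measured by qRT-PCR, normalized to ACTB, GAPDH, POLR2A.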

Read-out in experiment [6]: Cytochrome P450 (CYP24A1), CYP24A1 (gene 1591)
The experiment is described as follows: LTEA_HepaRG_CYP24A1: Life Technologies and Expression Analysis (LTEA) Assay for Cytochrome P450 (CYP24A1) using HepaRG (AID 2283478). The gist of the method:
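HepaRG cells plated 48 h, then exposed in duplicate in serum-free induction medium for 48 h to 8-point half-log series from 100 uM in 0.5% DMSO. CYP24A1 mRNA by Fluidigm qRT-PCR, normalized to ACTB, GAPDH, POLR2A; bidirectional fit versus DMSO.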

Read-out in experiment [7]: Cytochrome P450 (CYP1A2), CYP1A2 (gene 1544)
The experiment is described as follows: LTEA_HepaRG_CYP1A2: Life Technologies and Expression Analysis (LTEA) Assay for Cytochrome P450 (CYP1A2) using HepaRG (AID 2283479). An outline of the steps: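 Differentiated human HepaRG cells in serum-free induction medium exposed 48 hours in duplicate to 8 half-log concentrations from 100 uM, 0.5% DMSO. CYP1A2 mRNA quantified by qRT-PCR, normalized to ACTB, GAPDH and POLR2A; bidirectional fitting versus DMSO.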

Read-out in experiment [8]: cysteine-aspartic acid protease (CASP8), CASP8 (gene 841)
The experiment is described as follows: LTEA_HepaRG_CASP8: Life Technologies and Expression Analysis (LTEA) Assay for cysteine-aspartic acid protease (CASP8) using HepaRG (AID 2283480). An outline of the steps: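 qRT-PCR readout of CASP8 mRNA, normalized to three housekeeping genes, after 48 h chemical exposure of HepaRG cells; 8-point half-log series, top 100 uM, 0.5% DMSO vehicle. Bidirectional curve fitting against DMSO baseline.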

Read-out in experiment [9]: Cytochrome P450 (CYP2B6), CYP2B6 (gene 1555)
The experiment can be described thus: LTEA_HepaRG_CYP2B6: Life Technologies and Expression Analysis (LTEA) Assay for Cytochrome P450 (CYP2B6) using HepaRG (AID 2283481). An outline of the steps: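 Differentiated human HepaRG cells in serum-free induction medium, dosed in duplicate for 48 h over 8 half-log concentrations topping at 100 uM (0.5% DMSO). CYP2B6 mRNA measured by TaqMan qRT-PCR, normalized to ACTB, GAPDH, POLR2A; bidirectional fit versus DMSO.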

Read-out in experiment [10]: Cytochrome P450 2C19 (Homo sapiens) (UniProt P33261)
The experiment is described as follows: LTEA_HepaRG_CYP2C19: Life Technologies and Expression Analysis (LTEA) Assay for CYP2C19 using HepaRG (AID 2283482). An outline of the steps:
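Differentiated HepaRG cells in serum-free induction medium exposed 48 h in duplicate, 8 concentrations from 100 uM by half-log steps in 0.5% DMSO. CYP2C19 mRNA measured by TaqMan qRT-PCR, normalized to ACTB, GAPDH, POLR2A. Bidirectional fit versus DMSO.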

Read-out in the next experiment: CYP2C8 (gene 1558)
The experiment is described as follows: LTEA_HepaRG_CYP2C8: Life Technologies and Expression Analysis (LTEA) Assay for CYP2C8 using HepaRG (AID 2283483). The gist of the method: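 HepaRG (human liver line), 48 h chemical exposure, 8-pt half-log series from 100 uM, 0.5% DMSO vehicle. Readout: CYP2C8 transcript by qRT-PCR, housekeeping-normalized. Bidirectional fit vs DMSO baseline.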

Read-out in another experiment: CYP2C9 (gene 1559)
The experiment is described as follows: LTEA_HepaRG_CYP2C9: Life Technologies and Expression Analysis (LTEA) Assay for CYP2C9 using HepaRG (AID 2283484). An outline of the steps:
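HepaRG, 48 h dosing, 8-pt half-log series, top 100 uM, 0.5% DMSO vehicle. Read-out: CYP2C9 transcript by TaqMan qRT-PCR, housekeeping-normalized (ACTB/GAPDH/POLR2A). Gain or loss fitted vs DMSO baseline.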

Read-out in a further experiment: CYP2E1 (gene 1571)
The experiment is described as follows: LTEA_HepaRG_CYP2E1: Life Technologies and Expression Analysis (LTEA) Assay for CYP2E1 using HepaRG (AID 2283485). The gist of the method:
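CYP2E1 transcript measured by Fluidigm qRT-PCR against three housekeeping genes in human HepaRG cells treated 48 h (top 100 uM, half-log steps, 0.5% DMSO vehicle). Gain or loss fitted relative to DMSO baseline.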

Read-out in a further experiment: CYP4A11 (gene 1579)
The experiment can be described thus: LTEA_HepaRG_CYP4A11: Life Technologies and Expression Analysis (LTEA) Assay for CYP4A11 using HepaRG (AID 2283486). An outline of the steps: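 Differentiated HepaRG cells, 48 h after plating, exposed in duplicate for 48 h to 8 half-log concentrations up to 100 uM in 0.5% DMSO in serum-free induction medium. CYP4A11 mRNA measured by TaqMan qRT-PCR, normalized to ACTB, GAPDH and POLR2A.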

Read-out in experiment [11]: Cytochrome P450 3A4 (Homo sapiens) (UniProt P08684)
The experiment is described as follows: LTEA_HepaRG_CYP3A4: Life Technologies and Expression Analysis (LTEA) Assay for CYP3A4 using HepaRG (AID 2283487). The gist of the method:
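HepaRG, 48 h exposure, 8-pt CRC from 100 uM (half-log), 0.5% DMSO, duplicates; serum-free induction medium. Readout: CYP3A4 mRNA, qRT-PCR, ACTB/GAPDH/POLR2A normalization. Bidirectional fit vs DMSO.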

Read-out in experiment [12]: DNA damage-inducible transcript 3 (DDIT3), DDIT3 (gene 1649)
The experiment can be described thus: LTEA_HepaRG_DDIT3: Life Technologies and Expression Analysis (LTEA) Assay for DNA damage-inducible transcript 3 (DDIT3) using HepaRG (AID 2283488). An outline of the steps: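 DDIT3 transcript was quantified by qRT-PCR with ACTB/GAPDH/POLR2A normalization after 48 h chemical treatment of differentiated HepaRG cells in 0.5% DMSO. Dosing was eight-point, half-log, top 100 uM, duplicate wells. Curves fitted bidirectionally versus DMSO.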

Read-out in experiment [13]: Pro-epidermal growth factor (Homo sapiens) (UniProt P01133)
The experiment can be described thus: LTEA_HepaRG_EGF: Life Technologies and Expression Analysis (LTEA) Assay for Epidermal growth factor (EGF) using HepaRG (AID 2283489). An outline of the steps:
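HepaRG cells (~100,000/well, 48 h pre-culture) exposed in duplicate for 48 h in serum-free induction medium to 8 half-log concentrations up to 100 uM in 0.5% DMSO. EGF mRNA by qRT-PCR, normalized to ACTB/GAPDH/POLR2A; bidirectional fit versus DMSO.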

Read-out in experiment [14]: Early growth response protein 1 (EGR1) transcription factor, EGR1 (gene 1958)
The experiment can be described thus: LTEA_HepaRG_EGR1: Life Technologies and Expression Analysis (LTEA) Assay for Early growth response protein 1 (EGR1) transcription factor using HepaRG (AID 2283490). The gist of the method: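 HepaRG, 48 h exposure, 8-pt half-log series from 100 uM, 0.5% DMSO vehicle; EGR1 transcript by TaqMan qRT-PCR (Fluidigm array), housekeeping-normalized; bidirectional fit relative to DMSO baseline.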

Cytochrome P450 3A4 (Homo sapiens), sequence (P08684 whole entry, looked up): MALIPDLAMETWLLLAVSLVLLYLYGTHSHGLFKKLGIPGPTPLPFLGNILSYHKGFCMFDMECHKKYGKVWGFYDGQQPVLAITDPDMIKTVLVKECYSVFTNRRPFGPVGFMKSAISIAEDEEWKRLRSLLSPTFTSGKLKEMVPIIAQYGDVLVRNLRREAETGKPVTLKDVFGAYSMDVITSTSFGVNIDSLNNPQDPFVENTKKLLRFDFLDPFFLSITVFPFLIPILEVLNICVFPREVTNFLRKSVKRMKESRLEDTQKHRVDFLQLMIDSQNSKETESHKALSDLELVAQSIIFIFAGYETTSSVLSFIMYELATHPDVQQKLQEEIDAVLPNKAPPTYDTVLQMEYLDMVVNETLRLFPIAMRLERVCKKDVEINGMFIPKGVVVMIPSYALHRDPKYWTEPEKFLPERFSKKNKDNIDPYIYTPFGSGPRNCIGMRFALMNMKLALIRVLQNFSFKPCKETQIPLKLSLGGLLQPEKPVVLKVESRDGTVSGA
Caspase-3 (Homo sapiens), sequence (P42574 whole entry, looked up): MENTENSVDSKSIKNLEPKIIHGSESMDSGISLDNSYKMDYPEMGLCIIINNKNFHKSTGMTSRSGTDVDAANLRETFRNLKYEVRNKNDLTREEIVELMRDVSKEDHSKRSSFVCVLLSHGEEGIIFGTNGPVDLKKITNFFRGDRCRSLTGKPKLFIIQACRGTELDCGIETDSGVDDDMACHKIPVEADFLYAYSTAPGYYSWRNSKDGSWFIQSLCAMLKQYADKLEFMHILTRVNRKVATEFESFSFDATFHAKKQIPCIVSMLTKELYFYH
Apoptosis regulator Bcl-2 (Homo sapiens), sequence (P10415 whole entry, looked up): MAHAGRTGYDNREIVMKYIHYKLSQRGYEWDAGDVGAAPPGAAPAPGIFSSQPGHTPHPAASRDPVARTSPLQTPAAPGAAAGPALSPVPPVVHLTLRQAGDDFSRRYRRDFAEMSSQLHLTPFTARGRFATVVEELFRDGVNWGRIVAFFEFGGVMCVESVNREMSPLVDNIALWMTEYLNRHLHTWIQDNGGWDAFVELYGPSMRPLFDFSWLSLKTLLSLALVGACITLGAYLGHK
Cytochrome P450 2C19 (Homo sapiens), sequence (P33261 whole entry, looked up): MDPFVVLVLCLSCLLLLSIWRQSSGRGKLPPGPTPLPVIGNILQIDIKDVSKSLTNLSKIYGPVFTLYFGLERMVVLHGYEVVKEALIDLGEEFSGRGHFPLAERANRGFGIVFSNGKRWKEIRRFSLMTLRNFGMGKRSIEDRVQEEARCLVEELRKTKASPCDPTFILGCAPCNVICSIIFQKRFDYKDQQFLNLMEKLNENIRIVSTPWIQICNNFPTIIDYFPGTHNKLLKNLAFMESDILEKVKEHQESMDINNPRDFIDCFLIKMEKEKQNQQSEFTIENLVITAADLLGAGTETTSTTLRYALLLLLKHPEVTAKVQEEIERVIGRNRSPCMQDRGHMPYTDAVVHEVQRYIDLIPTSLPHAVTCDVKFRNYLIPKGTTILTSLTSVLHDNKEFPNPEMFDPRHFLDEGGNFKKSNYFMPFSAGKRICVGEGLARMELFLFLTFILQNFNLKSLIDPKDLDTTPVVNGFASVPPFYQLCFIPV

As for `c1ccc2c(c1)ccc1ccccc12`, the result (in [1]; in [2]; in the experiment with BCL2L11 (gene 10018); in experiment [3]; in experiment [4]; in experiment [5]) was inactive. The outcome (in the experiment with Caspase-3 (Homo sapiens); in experiment [6]; in experiment [7]; in [8]; with CYP4A11 (gene 1579); in experiment [12]) was inactive. For the same compound, the outcome in [13] and in experiment [14] was inactive. Moreover, the AC50 was 5.8 µM (active) in experiment [9]; 15.4 µM (active) in experiment [10]; 12.7 µM (active) with CYP2C8 (gene 1558); 6.12 µM (active) with CYP2C9 (gene 1559); 10.1 µM (active) with CYP2E1 (gene 1571); 7.1 µM (active) in experiment [11].

As to `COC(=O)CCCCC(=O)OC`, the result (in experiment [1]; in experiment [2]; in the experiment with BCL2L11 (gene 10018); in [3]; in experiment [4]; in experiment [5]) was inactive. The compound was called inactive (with Caspase-3 (Homo sapiens); in experiment [6]; in experiment [7]; in [8]; in [9]; in experiment [10]). Moreover, the result (in the experiment with CYP2C8 (gene 1558); with CYP2C9 (gene 1559); with CYP2E1 (gene 1571); with CYP4A11 (gene 1579); in [11]; in experiment [12]) was inactive. Moreover, the compound was classed as inactive in [13] and in experiment [14].

`CCCCC(CC)COC(=O)CCCCC(=O)OCC(CC)CCCC` (stereo not given): the outcome (in experiment [1]; in experiment [2]; with BCL2L11 (gene 10018); in experiment [3]; in experiment [4]; in experiment [5]) was inactive. Moreover, the call (in the experiment with Caspase-3 (Homo sapiens); in experiment [6]; in experiment [7]; in [8]; in [9]; in experiment [10]) was inactive. The call (in the experiment with CYP2C8 (gene 1558); with CYP2C9 (gene 1559); with CYP2E1 (gene 1571); in the experiment with CYP4A11 (gene 1579); in [11]; in experiment [12]) was inactive. Further, the compound was classed as inactive in experiment [13] and in [14].
